# Measurements from ChEMBL document CHEMBL3988442, “University of Dundee, Small-Polar-MMV Screening Library” (2021).
# The whole screen tested about 48,000 compounds, of which about 13,000 (27%) showed an effect of 50% or more. Some of the results follow.
# Tested on: Wolbachia pipientis
# Assay: Anti-Wolbachia Cell-Based Screen
# Format: functional
# Set-up: scale not given: in the data most compounds retested in dose-response had high values
# Conditions: 5 µM
row,SMILES,Percent Effect [%]
1,CC(=O)N1CCC(n2nccc2-c2cnc(N(C)CCO)nc2)CC1,107.1
2,CN(CC(=O)NCCC#N)C(c1ccccc1)c1ccccc1,-3.756
3,COCc1nc(C2CC2)nn1-c1ccccc1Cl,-16.97
4,COC(=O)c1ccc(C(=O)NCc2nn(C)c3c2COCC3)cc1,116.6
5,CNC(=O)Cc1ccc(-n2ccnc2-c2ccc(C(=O)O)s2)cc1,-11.42
6,CCNc1ncc(C(=O)N(C)Cc2nc3cc(Cl)ccc3[nH]2)cn1,4.323
7,CCOCC1CN(S(=O)(=O)N(C)C)Cc2cnn(C)c21.O=C(O)C(F)(F)F (stereo unspecified),-5.434
8,CN(C)C(=O)CCCNc1ncc2c(n1)CCN2c1ccccc1,-14.16
9,O=C(O)C(F)(F)F.O=C(O)C(F)(F)F.c1csc(CN2CCO[C@@H]3CN(C4CCOCC4)C[C@@H]3C2)c1,-1.995
10,COc1cccc(CCC2CCCN(C(=O)c3cnccn3)C2)c1 (stereo unspecified),-42.01
11,C[C@@H](NC(=O)c1cccs1)c1onc(-c2cccnc2)c1C(=O)O.Cl,-7.123
12,CCCc1[nH]n(C)c(=N)c1-c1ccc2c(c1)OCO2,-1.578
13,CCN1CCC2(CC1)CC(NC(=O)c1csnn1)c1ccccc1O2.O=C(O)C(F)(F)F (stereo unspecified),-74.83
14,c1ccc(CCN2CCOC(Cn3cccn3)C2)nc1 (stereo unspecified),5.708
15,CCCNC(=O)CNC(=O)CCc1ccccc1Br,0.9662
16,NC(=O)COc1ccc(CN2CCC3(CC2)[C@H](O)C[C@@H]3O)cc1Cl,17.24
17,COCCN1CCc2ncnc(N(C)C)c2CC1,110.9
18,Cc1cn[nH]c1C1CCCCN1C(=O)CCc1ccc(F)cc1 (stereo unspecified),129.4
19,Cc1nccn1CCC(=O)N1CCCN(c2ccccc2)CC1,21.45
20,Cc1n[nH]c(C2CN(C(=O)c3ccnc(C4CC4)n3)CCO2)n1 (stereo unspecified),-13.72
21,COC1CCN(C(=O)Cn2cccc(C(F)(F)F)c2=O)C1 (stereo unspecified),-0.2293
22,Cc1noc(C)c1CNCC1COCc2c(-c3ccsc3)nnn2C1.O=C(O)C(F)(F)F (stereo unspecified),0.4259
23,CCN(CC1CCOC1)C(=O)NCc1nnc2n1CCC2 (stereo unspecified),118.1
24,O=C1CCNc2ncc(-c3ccccc3Cl)cc2CN1C1CC1,75.8
25,O=C(C1CCOC1)N1CCC2(CC1)CN(c1ncccn1)CCO2.O=C(O)C(F)(F)F (stereo unspecified),-29.34
26,O=c1c2cnc(N3CCOCC3)nc2ccn1-c1ccccc1,4.201

row,SMILES,Percent Effect [%]
1,CCC(CNC(=O)CNC(C)=O)Oc1cccc(F)c1 (stereo unspecified),-13.27
2,Cc1cc(CN2CCN(C(=O)NC(C)Cn3ccnc3)CC2)no1 (stereo unspecified),-2.401
3,CN(CCN1CCCCCC1)C(=O)c1c(O)cccc1O,-5.64
4,Cc1ccccc1CC(=O)N(C)C1CCCC1,-4.156
5,CCOCCN1CCN(Cc2nnc(-c3occc3C)o2)CC1CC (stereo unspecified),4.766
6,Cc1nc(CNCc2ccc(N3CCC(CO)CC3)nc2)cs1,-0.2455
7,CN(C(=O)C1CSCN1S(=O)(=O)c1ccc(F)cc1)C1CC1 (stereo unspecified),5.468
8,COc1cccc2c1OCC(Cc1cc(C(=O)N3CCCC3)ccn1)C2 (stereo unspecified),103.2
9,Cc1cc(CN2C[C@@H](C)[C@@]3(CCN(CC(=O)N(C)C)C3=O)C2)oc1C.O=C(O)C(F)(F)F,15.48
10,O=C(C1CCCC1)N1CC2(CCCN(C3COC3)C2)Cc2ccccc21 (stereo unspecified),99.05
11,Cn1cc(CN2C[C@@H]3COC[C@]3(CNC(=O)c3ccco3)C2)cn1.O=C(O)C(F)(F)F,-7.864
12,CSCC(=O)N[C@H]1CN(Cc2c(C)noc2C)C[C@@H]1C(C)C,-1.777
13,Cc1cc(C)c(CNC(=O)NCC(O)COc2ccccc2)c(=O)[nH]1 (stereo unspecified),-7.857
14,CN(C)Cc1nnc(C2CCCN(c3ncccc3F)C2)n1C (stereo unspecified),-23.88
15,CC1CCN(S(=O)(=O)c2cccn(CC(=O)NC3CCCC3)c2=O)CC1,-17.34
16,Cc1ccnc(OC[C@@]23CCO[C@@H]2CCN(S(C)(=O)=O)C3)n1,3.207
17,Cc1cnc(CCNC(=O)NCCc2ccc(O)cc2)s1,116.1
18,CCOCCCNC(=O)C1(C)CCC(=O)N1c1ccccc1OC (stereo unspecified),128.9
19,O=C(Cc1cc(-c2ccc3c(c2)OCCO3)on1)NCc1ccccn1,5.76
20,N#CCCN(Cc1ccccn1)C(=O)Nc1cccnc1,-3.639
21,CN(C)CCN1CCCC12CCCN(Cc1ccoc1)C2.O=C(O)C(F)(F)F.O=C(O)C(F)(F)F.O=C(O)C(F)(F)F (stereo unspecified),19.5
22,Cn1ncc2c(NCCOc3ccc(F)cc3)nc(C3CCCC3)nc21,8.04
23,CCC[C@@H]1CN(Cc2cc3c(cc2OC)OCO3)C[C@H]1C(=O)O,5.15
24,Cc1nc(C)n(CC2CCCN2CCOc2ccc(C#N)cc2)n1 (stereo unspecified),-3.46
25,CC(C)(C)c1c[nH]c([C@@H]2COCCN2C2CCC2)n1,-8.065
26,COC(=O)C(NC(=O)C1CCC1)c1cc(F)ccc1F (stereo unspecified),101.8

row,SMILES,Percent Effect [%]
1,O=C(NCC1(O)CCC1)c1c(O)cc(F)cc1F,120.5
2,CC(C)(CNC(=O)C1CCCN1S(C)(=O)=O)N1CCOCC1 (stereo unspecified),0.9982
3,CCn1nc(C(C)C)cc1C(=O)N1CC(OCc2ccccc2F)C1,-12.74
4,CNc1cccc(CC2COCCN(C(=O)c3cccnc3)C2)n1 (stereo unspecified),118.9
5,COc1cc(F)ccc1-c1cnc(N)cn1,4.903
6,Cc1cccc2c(CCNC(=O)[C@H](N)c3ccccc3)c[nH]c12,-3.898
7,CCn1c(C(=O)N2CCN(C(=O)COC)CC2)cc2ccccc21,-7.431
8,Cc1n[nH]c(C)c1Sc1ccccc1NC(=O)N1CCOCC1,-5.626
9,CCNC(=O)[C@@H]1C[C@@H](N)CN1C(=O)CCc1ccc(C)c(C)c1,-3.444
10,Cc1c(CNC(=O)Nc2cccc3c2CCN3C)cnn1C,-8.63
11,FC(F)(F)c1ccc(-c2n[nH]c3c2CN(CC2CCOC2)CC3)cc1 (stereo unspecified),2.824
12,O=C(C1CCOC1)N1Cc2ccccc2OC2(CCOCC2)C1 (stereo unspecified),110.4
13,CC1(COc2ccccc2)NCCc2[nH]cnc21 (stereo unspecified),7.349
14,CCOC(=O)c1sc2ccsc2c1CNC(=O)CC,11.82
15,Cc1cc(O)cc2c(=O)oc(CC(C)O)cc12 (stereo unspecified),-7.016
16,CN(C)CCN1CCOCC2(CCCN(C(=O)Cc3ccccc3)C2)C1.O=C(O)C(F)(F)F.O=C(O)C(F)(F)F (stereo unspecified),-11.48
17,CN(C)C(=O)c1ccccc1NC(=O)N(C)Cc1ccccc1O,-13.22
18,O=C([C@@H]1C[C@@H]2CCN(Cc3ccco3)C[C@H]2O1)N1CCCO1,-6.348
19,CNc1cc(CNC(=O)c2ccccc2)nc(-c2ccncc2)n1,-7.143
20,Cc1nn(C)c(C)c1C1CCCN1C(=O)CCNc1ncccn1 (stereo unspecified),2.112
21,COC1CCN(CCNc2ncc(Br)cc2C)CC1,16.05
22,CCc1cc(CN(C)Cc2nc(-c3sccc3C)oc2C)on1,-5.101
23,Cc1ccc(NC(=O)NC(C)(C)c2noc(C)n2)cc1,-4.171
24,COCC(=O)N1CCC2(COCc3cnc(NCc4ccco4)nc32)C1 (stereo unspecified),94.68
25,CCn1ccnc1CN1CCCC1Cn1cc(C)cn1 (stereo unspecified),134.6
26,c1cnc(N2CCC(c3n[nH]c4ncccc34)C2)nc1 (stereo unspecified),117.8

row,SMILES,Percent Effect [%]
1,COc1cccc(CC2CCCN2CCCC#N)c1 (stereo unspecified),4.783
2,Cc1cc(CC(=O)NC2CCCN(c3ccccc3Cl)C2=O)n[nH]1 (stereo unspecified),103.5
3,CCC(C)NC(=O)c1ccc(CNC(=O)CCC(C)C)cc1 (stereo unspecified),19.34
4,CCS(=O)(=O)N1CCc2ccc(NC(=O)NC(C)(C)C)cc21,107.2
5,O=C(c1ccc(Cl)cc1)N1CCC(N2CCCOC2=O)CC1,100
6,N[C@H]1CN(C(=O)c2ccccc2Oc2ccccc2)C[C@@H]1C1CC1,-0.964
7,Cc1csc(NC(=O)CN2CCC(c3ccnn3CCO)CC2)n1,-8.035
8,CC(C)n1cc(C(=O)N2Cc3ccccc3OC3(CCOCC3)C2)cn1,-9.745
9,O=C1NCCCC12CCN(S(=O)(=O)N1CCOCC1)C2 (stereo unspecified),-15.95
10,CC(C)CCC(=O)N1CCN(C(=O)c2ccc(-n3cccn3)cc2)CC1,-3.976
11,CCC1(CO)CCCN(C(=O)c2cc(COc3cccc(F)c3)[nH]n2)C1 (stereo unspecified),87.47
12,CC(C)CNC(=O)c1ccc(NC(=O)NC2CC2)cc1Cl,-3.361
13,CC(C)c1nnc2sc(CC3CCS(=O)(=O)CC3)nn12,-25.36
14,CN1CCc2nc(C3CCCN(S(=O)(=O)N4CCCC4)C3)ncc2C1 (stereo unspecified),92.03
15,COCCN(C(=O)c1ccoc1C)c1ccc(C#N)cc1,-4.794
16,CCN1CCC(CC(=O)N2CCc3sc(C(=O)N(C)C)cc3C2)CC1,-40.78
17,Cc1csc(CNC(=O)NCC2(c3ccc4c(c3)OCO4)CC2)n1,126.6
18,Cc1noc(C2CCN(C(=O)c3ccc(NC4CC4)nc3)CC2)n1,-4.487
19,Cn1ccc2c(-c3cc(N)nc(N4CCOCC4)n3)ccnc21,88.78
20,CO[C@@H]1CC[C@H]2[C@H]1OCCN2C(=O)c1ccc(C)o1,-15.27
21,O=C(NC1CCCC1)[C@H]1CC[C@@H]2[C@@H](CCN2c2ncc(F)cn2)O1.O=C(O)C(F)(F)F,6.364
22,CC(O)c1cn(CC2CCN(C(=O)c3cccc(N(C)C)c3)CC2)nn1 (stereo unspecified),-11.02
23,O=S(=O)(Cc1ccccc1)NCc1ccco1,0.9463
